An excerpt weighted towards active compounds, which were near 2.4% of everything screened.
WT yeast gro inh: growth inhibition of WT yeast, mitochondrial fusion screen; mitochondrial fusion phenotypic screen, WT strain; inhibition, % at 10 µM; actives 2.1% (n = 190,000); AID 1362; in the data active = inhibition above about 58%; tested in S. cerevisiae
Redox H2O2 prof: compounds producing H2O2 with reducing agent – biochemical, NIH compound library profiling, artefact control for MLSCN library redox annotation, primary screen | DTT-dependent redox cycling H2O2, phenol red/HRP absorbance; 100% = 100 µM peroxide control, 0% = buffer | activation, % at 10 µM | actives 0.03% (n = 200,000) | AID 878;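 active = activation of at least 50% relative to the plate's high and low controls in the primary single-dose screen; inactive = activation below 50%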;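 also: compound incubated with DTT at 0.8 mM final as the reducing agent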
PKD1 inh: blocks activity of human protein kinase D1; Q15139; PKD1 kinase fluorescence polarization assay; inhibition, % (test concentration not listed); actives 0.056% (n = 200,000); AID 797; in the data active = inhibition above about 50%
Target sequence (Q15139 whole entry, looked up): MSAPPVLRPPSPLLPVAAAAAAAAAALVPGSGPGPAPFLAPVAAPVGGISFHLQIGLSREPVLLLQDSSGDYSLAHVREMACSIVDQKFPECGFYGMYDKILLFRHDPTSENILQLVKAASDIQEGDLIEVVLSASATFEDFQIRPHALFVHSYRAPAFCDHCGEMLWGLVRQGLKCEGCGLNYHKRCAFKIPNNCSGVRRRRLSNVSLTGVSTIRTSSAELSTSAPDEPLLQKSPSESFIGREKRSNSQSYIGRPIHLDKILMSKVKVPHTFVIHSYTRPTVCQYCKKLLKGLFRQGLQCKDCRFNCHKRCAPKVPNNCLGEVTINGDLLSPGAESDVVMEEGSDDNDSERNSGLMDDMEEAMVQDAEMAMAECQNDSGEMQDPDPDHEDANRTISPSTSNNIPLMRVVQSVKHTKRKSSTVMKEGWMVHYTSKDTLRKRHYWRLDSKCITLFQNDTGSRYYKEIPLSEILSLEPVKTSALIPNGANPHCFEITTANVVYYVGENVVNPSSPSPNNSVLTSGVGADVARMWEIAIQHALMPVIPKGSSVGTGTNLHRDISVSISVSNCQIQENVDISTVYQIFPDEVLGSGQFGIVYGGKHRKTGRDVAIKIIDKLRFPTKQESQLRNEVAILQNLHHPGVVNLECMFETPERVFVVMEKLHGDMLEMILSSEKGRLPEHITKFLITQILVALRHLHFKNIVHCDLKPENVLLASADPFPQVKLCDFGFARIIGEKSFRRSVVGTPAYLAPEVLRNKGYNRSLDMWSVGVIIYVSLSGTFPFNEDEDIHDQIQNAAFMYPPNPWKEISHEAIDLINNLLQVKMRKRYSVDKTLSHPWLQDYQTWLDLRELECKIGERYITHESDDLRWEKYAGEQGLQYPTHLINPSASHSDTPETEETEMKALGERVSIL
PERK inh: blocks human PERK kinase. Q9NZJ5. CHO PERK-DD fusion, SEAP luminescence translation reporter. inhibition, % at 5.6 µM. actives 0.17% (n = 220,000). AID 1416;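 active = inhibition above the mean inhibition of all tested compounds plus 3 SD, set separately per screening campaign, cut at about 2.9% in these data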;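 also: PERK kinase domain activated by AP20187 dimerizer at 100 nM; 0% = DMSO with dimerizer and 100% = rapamycin at 8.4 µM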
TNF death inh: blocks TNF-alpha induced death of Jurkat FADD-/- cells; Jurkat FADD-/- TNF necroptosis rescue, ATP luminescence, 24 h; 0 = TNF only, 100 = no-TNF cells; activation (protection from cell death), % at 10 µM; actives 0.068% (n = 220,000);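 active = activation, meaning protection from cell death, of at least 50% relative to plate controls; inactive = activation below 50%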;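 also: necroptosis triggered by 40 ng/mL TNF-alpha added together with compound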
L929 necroptosis: blocks zVAD induced death of L929 cells. L929 zVAD necroptosis rescue, ATP luminescence, 24 h; with zVAD 60 µM. viability rescue, % at 10 µM. actives 0.38% (n = 220,000). AID 1377;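 active = activation, scaled between plate controls, above about 75%, limit read from the data; inactive = activation under that limit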;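 also: 0% = zVAD with DMSO and 100% = DMSO alone without zVAD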
Starred values were filed as active, the others as inactive; · = no result shown.

SMILES	WT yeast gro inh	Redox H2O2 prof	PKD1 inh	PERK inh	TNF death inh	L929 necroptosis
OC1CCN(c2c3c(nc4cc(-c5ccc(F)cc5)nn24)CCC3)CC1	8	0	-3	-1	-2	1
COCCCN(CC(=O)Nc1ccc(N2CCOCC2)cc1)S(=O)(=O)c1ccccc1	-2	-1	-2	2	2	2
COc1ccc(COCC(O)CN(Cc2ccco2)Cc2ccccc2O)cc1 (stereo not drawn)	9	0	-6	0	2	1
O=c1cc(C(F)(F)F)[nH]c2c(C(F)(F)F)cccc12	78*	0	0	1	1	2
CCN(CC(=O)Nc1c(C(=O)OC)[nH]c2ccc(Cl)cc12)c1ccc2c(c1)OCO2	68*	-1	3	-2	-6	3
COc1cc2cc3c(N)c(C(=O)Nc4sc(C)c(C)c4C#N)sc3nc2cc1OC	12	-2	-6	0	-4	0
Cc1cc(C)n(-c2nc(C)nc3c2cnn3-c2ccccc2)n1	65*	-1	-17	2	2	0
O=C(NC1CCSC1)c1cccc(Cl)c1 (stereo not drawn)	·	·	·	1	2	1
OCCNc1nc(SCc2ccccc2)nc2sc3c(c12)CCC3	78*	1	0	0	-1	1
CCc1ccc(OCC(=O)c2c(O)c3ccccc3oc2=O)cc1	1	1	4	0	1	2
O=C(/C=C/C=C/c1ccccc1)CC1(O)C(=O)N(CCc2ccccc2)c2ccccc21 (stereo not drawn)	60*	-4	-1	1	-6	0
CC(=O)N1N=C(c2cccc([N+](=O)[O-])c2)OC1c1cccc(Br)c1 (stereo not drawn)	66*	-1	-1	0	-1	-1
COc1cccc(NC(=S)NCCC(c2ccccc2)c2ccccc2)c1	76*	-5	-14	1	-12	0
Cc1cc(Nc2ccccc2)nc(-c2ccccc2O)n1	0	0	-5	0	1	-1
CCOC(=O)NC(=O)C(/C=N/c1sccc1C(=O)OC)=C(\C)O	3	0	-4	1	-4	1
Cn1c(-c2sc3cc(C(F)(F)F)cnc3c2-c2cccs2)n[nH]c1=S	65*	-1	-5	1	-1	0
OC1CCCN(c2c3c(nc4cc(-c5cccc(F)c5)nn24)CCCC3)C1 (stereo not drawn)	69*	-2	-1	0	1	2
CC(C)(C)N1CCC1CN (stereo not drawn)	·	·	·	4.5*	0	0
C=CC(=O)NC(NC(=O)C=C)c1ccccc1F	·	·	·	0	-2	0
Cc1cc(C)c2nc(N3CCCC(C(=O)NCCCN4CCOCC4)C3)sc2c1 (stereo not drawn)	-2	0	-6	-1	-3	-1
COc1cc(Cl)cc(/C=N/NC(N)=O)c1O	4	-1	0	1	-1	0
Cc1cccc(-c2cc3nc4c(c(N5CCCC(O)C5)n3n2)CCC4)c1 (stereo not drawn)	17	-4	3	-1	-1	15
C=CCn1c(SCc2csc(-c3ccc(C)cc3)n2)nnc1-c1ccccc1OC	81*	0	-2	0	-7	0
C/C(N)=C(/C#N)C(=O)COC(=O)c1cc(S(=O)(=O)N2CCCCC2)ccc1C	95*	2	-7	-1	0	0
CCCCn1c(SCC(=O)NNC(=O)c2ccco2)nnc1-c1ccco1	-3	0	3	2	1	0
Cc1csc2nc(CNC(=O)CCC(=O)O)cn12	2	0	-1	3.4*	1	1
Cc1nc2cc(C(=O)OCC(=O)NC34CC5CC(CC(C5)C3)C4)ccc2n1-c1ccccc1	59*	0	0	0	2	3
CCOP(=O)(OCC)c1nc(-c2cccc3ccccc23)oc1NCCc1ccc(OC)cc1	70*	0	-6	-1	2	1
CCC(C)(C)c1ccc(Oc2ccc(N)cc2)cc1	89*	0	0	-1	-10	0
